A selection: hits, their analogues and other compounds. The true share with any hit is near 1.4%.
UHRF1 binding – UHRF1 methyl-DNA binding inhibition | Q96T88 | UHRF1 binding to methylated oligo, TR-FRET | inhibition, % at 4.4 µM | 0.75% of 370,000 active; in the data active means inhibition above about 21%;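 further: UHRF1 SRA domain binding a hemimethylated CpG hairpin DNA probe; 0% = median of test compound wells and 100% = reference inhibitor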
MBD2 DNA inh – MBD2-methylated oligo binding inhibition; Q9UBB5; inhibition, % at 4.4 µM; 0.31% of 370,000 active; TR-FRET, MBD2 binding to methylated oligonucleotide; in the data active means inhibition above about 13%
CASP6 VEID inh – caspase-6 (human) enzyme inhibition. P55212. purified caspase-6, Z-VEID-R110 cleavage fluorescence. inhibition, % at 12.5 µM. 0.53% of 350,000 active;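 active means mean inhibition across replicates at least about 35%, with every replicate also reaching that limit, limit read from the data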;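 further: 0% = median of neutral control wells and 100% = no fluorescence left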
Target sequence (P55212 24-179 limits assumed): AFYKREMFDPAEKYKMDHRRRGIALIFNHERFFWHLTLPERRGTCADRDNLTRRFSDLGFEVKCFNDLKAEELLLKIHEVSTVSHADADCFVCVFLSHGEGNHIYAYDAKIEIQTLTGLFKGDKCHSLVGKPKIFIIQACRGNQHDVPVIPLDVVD
Target sequence (P55212 194-293 limits assumed): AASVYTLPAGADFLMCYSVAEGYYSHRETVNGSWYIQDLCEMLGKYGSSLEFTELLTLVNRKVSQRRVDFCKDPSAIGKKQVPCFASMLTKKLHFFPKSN
LEDGF integ inh – blocks HIV-1 LEDGF/p75-dependent DNA integration. TR-FRET IN-LEDGF/p75 DNA integration, Eu/Cy5. inhibition, % at 3.7 µM. 0.64% of 370,000 active. AID 743269;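 active means inhibition above the screen-wide mean plus 3 SD, cut at about 13% in these data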;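 further: signal is the Cy5 over europium emission ratio at 671 and 618 nm; 0% = plate median of compound wells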
IN multimer up – activates HIV-1 integrase multimerization in LEDGF counter-screen. activation, % at 7.7 µM. 17% of 2,000 active. AID 1053131. shares compounds with LEDGF integ inh. TR-FRET HIV-1 integrase multimerization, biochemical; in the data active means activation above about 8.9%
TR-FRET interf – counter-screen for LEDGF/p75 integration inhibitors: TR-FRET optical interference; shares compounds with LEDGF integ inh; TR-FRET optical interference counterscreen, HIV-1 IN multimerization; inhibition, % at 7.7 µM; 2,000 tested, under 10 active;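 active means inhibition above the mean over all tested compounds plus 3 SD, which no compound reached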;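 further: 0% = integrase with antibodies and DMSO and 100% = antibodies without integrase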
LEDGF integ conf – LEDGF/p75-dependent HIV-1 integration inhibition, confirmation. inhibition, % at 3.7 µM. TR-FRET LEDGF/p75-dependent HIV-1 integration, biochemical. shares compounds with LEDGF integ inh. AID 1053136. 36% of 2,000 active; in the data active means inhibition above about 14%
An asterisk follows results filed as active; x = no result given.

SMILES	UHRF1 binding	MBD2 DNA inh	CASP6 VEID inh	LEDGF integ inh	IN multimer up	TR-FRET interf	LEDGF integ conf
Cc1cc(=O)c2c(o1)C(=O)c1occc1C2=O	40.4*	11.4	91.6*	50.5*	35.1*	-125.3	56.2*
N=c1c(C(=O)NC2CCCC2)cc2c(=O)n3ccccc3nc2n1C1CCCC1	-1.0	-1.2	x	6.6	x	x	x
C[n+]1cccc2cccc([O-])c21	10.2	1.6	52.0*	15.1*	8.4	-29.4	53.6*
CCOC(=O)C1=C(COC(=O)c2sccc2C)NC(=O)NC1C (configuration not stated)	5.5	10.1	1.1	-3.4	x	x	x
Cc1nnc(OCc2nc3ccccc3n2C)c2ccccc12	3.4	6.3	x	-0.7	x	x	x
COc1ccc(Cl)cc1N(CC(=O)Nc1cccc(SC)c1)S(C)(=O)=O	5.7	-5.5	3.3	40.1*	-0.6	3.1	-2.8
CN(C)CCNC(=O)c1cccc(-c2cccc3nncn23)c1	-1.0	-6.9	0.5	55.0*	-0.7	3.5	0.7
CCOC(=O)C(C(C)=O)c1c(Br)c(O)c(O)c2c(C(=O)c3ccc(C)cc3)coc12 (configuration not stated)	-0.8	-5.4	x	26.1*	-2.3	11.8	14.3*
CN1C(=O)c2cc(NC(=O)C3CC3)ccc2OC[C@@H]2O[C@H](CC(=O)O)CC[C@H]21	x	x	-3.2	x	x	x	x
Cc1cccc(C)c1NC(=O)C1(NC(=O)C2CCC(=O)N2)CCCCC1 (configuration not stated)	8.8	1.7	x	-2.5	x	x	x
Cc1noc(C)c1NC(=O)Nc1ccc2c(c1)C(=O)N([C@H](C)CO)C[C@H](C)[C@H](CN(C)Cc1ccncc1)OCCCC[C@H](C)O2	x	x	-3.3	x	x	x	x
COc1cccc(Nc2nc(C(N)CC(C)C)cs2)n1 (configuration not stated)	-1.1	0.5	1.8	13.7*	-0.6	2.9	5.2
Cc1ccccc1S(=O)(=O)NCC[C@H]1CC[C@@H](NC(=O)C2CCC2)[C@@H](CO)O1	x	x	-1.9	x	x	x	x
O=C(CCN1C(=O)COc2ccccc21)NCc1cccnc1	-1.1	-0.6	1.0	-0.7	x	x	x
O=C(O)c1ccc([N+](=O)[O-])c2c1C(=O)c1ccccc1C2=O	5.1	-0.8	4.1	-7.6	x	x	x
CCOC(=O)C1=C(COC(=O)c2ccc([N+](=O)[O-])s2)NC(=O)NC1C (configuration not stated)	2.9	-0.7	89.4*	31.1*	0.5	-1.6	60.6*
O=C(NC1CCC1)[C@@H]1[C@@H](CO)[C@@H]2Cn3c(ccc(-c4ccccc4)c3=O)[C@H]1N2	x	x	1.5	x	x	x	x
O=C(CSc1nnc(-c2ccco2)c(-c2ccco2)n1)Nc1ccccc1	40.8*	10.6	x	37.7*	3.1	-15.3	54.7*
COC(=O)c1cc(S(=O)(=O)N2CCCC2)c(Cl)cc1Cl	-3.6	-1.2	0.8	61.2*	-0.2	1.1	-8.3
CCC(C)NC(=O)C1CCN(S(=O)(=O)c2ccc3nc4c(c(C(=O)O)c3c2)CCCCC4)CC1 (configuration not stated)	0.9	1.8	0.1	0.9	x	x	x
Cc1nnc(N/N=C/c2cccc(C(F)(F)F)c2)n1N	13.3	1.6	24.7	56.6*	-2.3	8.1	-8.4
C=CCN=c1scc(-c2ccco2)n1/N=C/c1ccc(O)c(O)c1O	-0.2	-5.2	23.1	43.3*	7.3	-36.7	29.6*
CC(C)OC(=O)N(C)C[C@@H]1OCc2ccccc2-c2ccccc2C(=O)N([C@@H](C)CO)C[C@@H]1C	x	x	-0.2	x	x	x	x
Cc1ccc(NC(=O)CNCC2CCCCC2)cc1S(=O)(=O)N(C)C	-1.3	3.2	-1.1	31.9*	-0.3	1.3	-15.3
C[C@@H]1CN([C@H](C)CO)C(=O)c2cc(NC(=O)Cc3cn(C)c4ccccc34)ccc2O[C@@H]1CN(C)Cc1ccncc1	x	x	-2.5	x	x	x	x
SMILES	UHRF1 binding	MBD2 DNA inh	CASP6 VEID inh	LEDGF integ inh	IN multimer up	TR-FRET interf	LEDGF integ conf
Cc1ccc(NC(=O)CNC(=O)c2ccc(C)o2)cc1	-1.1	3.0	-2.0	-1.4	x	x	x
CN1C(=O)c2cc(NC(=O)c3cc(F)cc(F)c3)ccc2OC[C@H]2O[C@@H](CC(=O)O)CC[C@@H]21	x	x	26.6	x	x	x	x
O=C(NCC(c1cccs1)N1CCOCC1)c1cn(-c2ccccc2)nc1-c1ccccc1 (configuration not stated)	3.3	2.5	0.3	-1.9	x	x	x
O=C(C[C@@H]1C[C@@H]2c3cc(NC(=O)NC4CCCC4)ccc3O[C@@H]2[C@H](CO)O1)NCc1cccc(F)c1	x	x	0.9	x	x	x	x
O=C(Nc1ccccc1N1CCCCC1)c1ccc(OC(F)F)cc1	1.8	-2.4	-0.8	35.9*	1.0	-3.7	3.7
COc1ccccc1NC(=O)N[C@H]1CC[C@@H](CCNS(=O)(=O)c2ccc(Cl)cc2)O[C@H]1CO	x	x	0.0	x	x	x	x
COCC(=O)N1CC(=O)N2[C@H](CO)[C@H](c3ccc(Br)cc3)[C@H]2C1	x	x	-0.6	x	x	x	x
CCc1cc(=O)oc2cc(C)c(CN3CCCC(C)C3)c(O)c12 (configuration not stated)	27.1*	12.1	x	19.2*	0.8	-3.8	20.3*
O=[N+]([O-])c1ccc(/C=[N+](\[O-])[C@@H]2CCCC[C@@H]2/[N+]([O-])=C/c2ccc([N+](=O)[O-])o2)o1	-0.6	-3.5	27.2	18.6*	-0.5	1.9	33.6*
CO[C@H]1CN(C)C(=O)c2cc(NC(=O)c3ccccc3F)ccc2OC[C@@H](C)N(C)C[C@H]1C	x	x	0.4	x	x	x	x
N#Cc1nc(-c2cccs2)oc1NCc1ccccc1	-2.4	4.4	x	14.4*	4.5	-16.8	16.8*
C=CCNC(=S)N/N=C(\C)c1ccc(OC)cc1	27.0*	9.6	19.8	16.0*	0.8	-3.8	-10.3
COc1cccc(NC(=O)CSc2nnc(-c3ccco3)c(-c3ccco3)n2)c1	14.4	2.0	42.9*	24.6*	8.3	-29.7	38.8*
COc1ccccc1C(=O)Nc1ccc2c(c1)C(=O)N(C)[C@@H]1CC[C@@H](CC(=O)NCc3ccc(Cl)c(Cl)c3)O[C@@H]1CO2	x	x	0.1	x	x	x	x
Cc1noc(C)c1NC(=O)Nc1ccc2c(c1)C(=O)N([C@H](C)CO)C[C@@H](C)[C@H](CN(C)S(=O)(=O)c1ccc(Cl)cc1)OCCCC[C@@H](C)O2	x	x	-1.3	x	x	x	x
Cc1ccc(S(=O)(=O)N(C)C[C@H]2Oc3ccc(NC(=O)Cc4ccccc4)cc3C(=O)N([C@H](C)CO)C[C@H]2C)cc1	x	x	2.1	x	x	x	x
O=C(Nc1ccc2c(c1)oc1ccc(S(=O)(=O)N3CCCC3)cc12)C1CC1	-6.4	2.3	x	24.2*	1.0	-3.2	-3.7
CCCc1cn(CC[C@H]2CC[C@@H](NC(=O)Nc3ccc4c(c3)OCO4)[C@H](CO)O2)nn1	x	x	0.5	x	x	x	x
CCCCCCSc1ccc(-c2nc3ccc(Cl)cn3c2NCCCC)cc1OC	-1.4	3.6	-0.1	-2.3	x	x	x

Assay outcomes as filed in PubChem.
